Measured values from PubChem BioAssay (NCATS).
Records with an inconclusive call do not appear. Where a call stands in place of a potency, no number is given. Active and inactive are the calls of the source. The call rests on the fitted dose curve; in most records, active means well fitted curve in the direction sought with a large enough effect; inconclusive means small, poorly fitted or top-dose-only effect, or another doubt; inactive means no such curve, though single readings can be large; an effect the other way counts as inactive or inconclusive.

Tests used:
[1] = Cell Viability - HUV-EC-C (AID 542); further: nearly all actives have a fitted effect of over 35% in size; further: potency means the concentration at half of the fitted maximal effect
How it was run: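 HUV-EC-C human vascular endothelial cells, 1000/well, exposed to compound for 40 hr at 37 °C in complete medium. Intracellular ATP was read by CellTiter-Glo luminescence. AC50 came from Hill-equation fits of concentration-response data.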

[2] = Cellular Toxicity (caspase-3) SHSY5Y (AID 657)
How it was run: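 SH-SY5Y human neuroblastoma cells, 1500/well, exposed to compound for 16 hours at 37 °C in complete medium. Caspase-3/7 activity read by Caspase-Glo luminescence after 1 hr at room temperature, normalized to DMSO and 10 uM staurosporine; AC50 from Hill fit.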

[3] = Cellular Toxicity (caspase-3) Mesangial (AID 660)
How it was run: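 Human renal glomerular mesangial cells, 1000/well, 5 h at 37 C before 16 h compound treatment. Caspase-Glo 3/7 luminescence after 20 min; normalized to DMSO and 100 uM tamoxifen, AC50 from Hill fit.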

[4] = Cellular Toxicity (caspase-3) SK-N-SH (AID 661)
How it was run: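 Human SK-N-SH neuroblastoma cells, 1500/well, were exposed to compounds for 16 hours at 37 °C. Caspase-Glo 3/7 luminescence was normalized to DMSO (basal) and 10 uM staurosporine (100%), and AC50 came from a Hill fit.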

[5] = Cellular Toxicity (caspase-3) H-4-II-E (AID 663); details: Potency: caspase-3 activation;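 further: cells exposed to compound for 16 hr before readout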
How it was run: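 Rat hepatoma H-4-II-E cells (1500/well) plated 5 hr, then exposed to compound titrations for 16 hr at 37 °C. Caspase-Glo 3/7 luminescence read after 20 min at RT; data normalized to DMSO and 100 uM tamoxifen, AC50 from Hill fits.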

[6] = Cellular Toxicity (caspase-3) N2a (AID 665);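 further: compound exposure lasted 16 h at 37 °C before readout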
How it was run: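 Mouse N2a neuroblastoma cells, 1500 per well, treated 16 h at 37 °C in complete medium; caspase-3/7 activity by Caspase-Glo luminescence after 1 h. Normalized to DMSO and 10 uM staurosporine; AC50 from Hill fits.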

[7] = Cellular Toxicity (caspase-3) NIH 3T3 (AID 666);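 further: caspase signal read after 16 h compound exposure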
How it was run: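 Mouse NIH 3T3 fibroblasts (1000/well) treated 16 h at 37 C; caspase-3/7 activity measured by Caspase-Glo 3/7 luminescence after 20 min. Normalized to DMSO and 100 uM tamoxifen; AC50 from Hill fits.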

[8] = MultiTox-Fluor Cytotoxicity Assay - LYMP1-001 - Dead Cells (AID 946)
How it was run: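 AC50 from Hill fit of concentration-response; data normalized to DMSO (basal) and 15 uM tetraoctylammonium bromide (100%). LYMP1-001 lymphoblastoid cells, 2500/well, 16 hr compound at 37 C; dead-cell protease fluorescence, Ex/Em 485/520.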

[9] = Cell Viability - LYMP1-002 - Assay at 16 hr (AID 948); further: potency means the concentration at half of the fitted maximal effect
How it was run: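 LYMP1-002 human lymphoblastoid cells, 2500/well, were treated with compounds for 16 hr at 37 C in complete medium. Viability was read as intracellular ATP by CellTiter-Glo luminescence, and AC50 was derived from a Hill fit to concentration-response data.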

[10] = MultiTox-Fluor Cytotoxicity Assay - LYMP1-003 - Dead Cells (AID 961); further: nearly all actives have a fitted effect of over 70% in size; further: potency means the concentration at half of the fitted maximal effect
How it was run: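 Human lymphoblastoid LYMP1-003 cells (2500/well) were treated with compounds for 16 hr at 37 C in complete medium. Dead-cell protease release was read by bis-AAF-R110 fluorescence (Ex/Em 485/520). AC50 came from Hill fits, normalized to DMSO and 15 uM tetraoctylammonium bromide.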

[11] = Cell Viability - LYMP1-003 - Assay at 24 hr (AID 963)
How it was run: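 Human lymphoblastoid LYMP1-003 cells, 2500/well, treated 24 h at 37 C in complete medium. Viability read as intracellular ATP by CellTiter-Glo luminescence after 30 min at room temperature; AC50 from Hill-equation fits of qHTS concentration-response.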

[12] = Cell Viability - LYMP2-003 (AID 965);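 further: cells exposed to compounds for 24 h before reading; nearly all actives have a fitted effect of over 50% in size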; further: potency means the concentration at half of the fitted maximal effect
How it was run: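 Human lymphoblastoid LYMP2-003 cells, 2500/well, exposed to compounds for 24 h at 37 C in complete medium. Viability read as intracellular ATP by CellTiter-Glo luminescence; AC50 from Hill-equation fits of qHTS concentration-response data.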

[13] = Cell Viability - LYMP2-004 (AID 966); further: nearly all actives have a fitted effect of over 65% in size; further: potency means the concentration at half of the fitted maximal effect
How it was run: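 Lymphoblastoid LYMP2-004 cells, 2500 per well, were preincubated for 5 hr and then treated with compound for 24 h at 37 C in complete medium. Viability was read as cellular ATP by CellTiter-Glo luminescence, and AC50 values were taken from Hill fits to concentration-response data.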

[14] = Cell Viability - LYMP2-023 (AID 975); further: nearly all actives have a fitted effect of over 55% in size; further: potency means the concentration at half of the fitted maximal effect
How it was run: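 LYMP2-023 human lymphoblastoid cells, 2500/well, preincubated 5 hr at 37 C, then compound-treated 24 hr at 37 C in complete medium. CellTiter-Glo luminescence (ATP) after 30 min at room temperature; AC50 from Hill-equation fits; tetraoctylammonium bromide positive control.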

[15] = Cell Viability - LYMP2-014 (AID 983); further: nearly all actives have a fitted effect of over 50% in size; further: potency means the concentration at half of the fitted maximal effect
How it was run: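 LYMP2-014 human lymphoblastoid cells, 2500/well, treated 24 h at 37 C in complete medium; viability by CellTiter-Glo ATP luminescence after 30 min at room temperature. AC50 from Hill fits of qHTS concentration-response; tetraoctylammonium bromide positive control.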

[16] = Cell Viability - LYMP2-016 (AID 984); further: nearly all actives have a fitted effect of over 55% in size; further: potency means the concentration at half of the fitted maximal effect
How it was run: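 Human lymphoblastoid LYMP2-016 cells, 2500 per well, treated with compounds for 24 h at 37 C. Viability read as intracellular ATP by CellTiter-Glo luminescence after 30 min at room temperature; AC50 from Hill fits of concentration-response.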

[17] = Cell Viability - LYMP2-026 (AID 989); further: nearly all actives have a fitted effect of over 50% in size; further: potency means the concentration at half of the fitted maximal effect
How it was run: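 Human lymphoblastoid LYMP2-026 cells, 2500/well, exposed to compound 24 h at 37 C in complete medium. Viability as intracellular ATP by CellTiter-Glo luminescence; AC50 from Hill fits of qHTS concentration-response.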

[18] = Cell Viability - LYMP1-002 - Assay at 24 hr (AID 993)
How it was run: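 Human lymphoblastoid LYMP1-002 cells (2500/well) treated 24 h at 37 °C; viability as intracellular ATP by CellTiter-Glo luminescence. Tetraoctylammonium bromide as positive control; AC50 from Hill-equation fits of qHTS concentration-response.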

[19] = Cell Viability - LYMP1-002 - Assay at 40 hr (AID 994); further: nearly all actives have a fitted effect of over 60% in size; further: potency means the concentration at half of the fitted maximal effect
How it was run: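 LYMP1-002 human lymphoblastoid cells (2500/well, complete medium) were treated with compounds for 40 hr at 37 C. Intracellular ATP was measured by CellTiter-Glo luminescence, and AC50 values came from Hill-equation fits of concentration-response data; tetraoctylammonium bromide was the positive control.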

| Structure (SMILES) | Potency [1] | Potency [2] | outcome [3] | outcome [4] | Potency [5] | outcome [6] | outcome [7] | Potency [8] | Potency [9] | Potency [10] | Potency [11] | Potency [12] | Potency [13] | Potency [14] | Potency [15] | Potency [16] | Potency [17] | Potency [18] | Potency [19] |
| --- | --- | --- | --- | --- | --- | --- | --- | --- | --- | --- | --- | --- | --- | --- | --- | --- | --- | --- | --- |
| CCCCC(CC)COP(=O)(OCC(CC)CCCC)OCC(CC)CCCC (stereo not drawn) | inactive | inactive | inactive | inactive | inactive | inactive | inactive | inactive | inactive | inactive | inactive | inactive | inactive | inactive | inactive | inactive | inactive | inactive | inactive |
| c1ccc(COCc2ccccc2)cc1 | inactive | inactive | inactive | inactive | inactive | inactive | inactive | inactive | inactive | inactive | inactive | inactive | inactive | inactive | inactive | inactive | inactive | inactive | inactive |
| C=CC(=O)OCCCCCCOC(=O)C=C | inactive | inactive | inactive |  |  | inactive | inactive |  | 39.8 µM (active) | 31.6 µM (active) |  | 39.8 µM (active) | 39.8 µM (active) | 39.8 µM (active) | 50.1 µM (active) | 39.8 µM (active) | 39.8 µM (active) |  | 39.8 µM (active) |
| COc1ccc(C)cc1N | inactive | inactive | inactive | inactive | inactive | inactive | inactive | inactive | inactive | inactive | inactive | inactive | inactive | inactive | inactive | inactive | inactive | inactive | inactive |
| O=C(O)/C=C/c1ccc(/C=C/C(=O)O)cc1 | inactive | inactive | inactive | inactive | inactive | inactive |  | inactive | inactive | inactive | inactive | inactive | inactive | inactive | inactive | inactive | inactive | inactive | inactive |
| CC(=O)CC(=O)Nc1ccccc1 | inactive | inactive | inactive | inactive | inactive | inactive | inactive | inactive | inactive | inactive | inactive | inactive | inactive | inactive | inactive | inactive | inactive | inactive | inactive |
| Cc1cc(-c2ccc(N=Nc3cc(S(=O)(=O)O)c4ccccc4c3N)c(C)c2)ccc1N=Nc1cc(S(=O)(=O)O)c2ccccc2c1N | 25.1 µM (active) | inactive | inactive | inactive | inactive | inactive | inactive | inactive |  |  | inactive | inactive | inactive |  |  |  | inactive | inactive |  |
| CCCCCCCC/C=C\CCCCCCCC(=O)N(CCO)CCO | 39.8 µM (active) | inactive | inactive | inactive |  | inactive | inactive | inactive | inactive | inactive | inactive | inactive | inactive | inactive | inactive | inactive | inactive | inactive | inactive |
| CCN(CC)c1ccc2c(C)cc(=O)oc2c1 | inactive | inactive | inactive | inactive | inactive | inactive | inactive | inactive | inactive | inactive | inactive | inactive | inactive | inactive | inactive | inactive | inactive | inactive | inactive |
